These results are taken from the supplement of paper PMC13380429.

The structures appear in SMILES notation. Values without a mark were called inactive.

This experiment deals with Vero E6 infected with SARS-CoV-2. The experiment in a line: inhibition of SARS-CoV-2 cytopathic effect; higher = more antiviral protection, active = above 15. The conditions noted are these: 48 h.

With `C#Cc1cnc2nc(O)n(C(CC)CC)c2n1` [tirasemtiv], the “inhibition of SARS-CoV-2 cytopathic effect” value (“inhibition” below) by setting is: (1 nM) 1.57%; (8.33 nM) -0.65%; (100 nM) 1.78%; (833.33 nM) 2.57%; (10000 nM) -1.21%.

For the compound `CCCCCCCCCCCCCCSCC(=O)O` [tetradecylthioacetic-acid], the “inhibition” value (1 nM) was 0.56%; the “inhibition” value (8.33 nM) is 0.01%; the “inhibition” value (100 nM) is -2.65%; the “inhibition” value (833.33 nM) was -4.9%; the “inhibition” value (10000 nM) is 1.48%.

For the compound `Nc1nccc(Oc2ccc(NC(=O)c3c[nH]cc(-c4ccc(F)cc4)c3=O)cc2F)c1Cl` [metatinib], the “inhibition” value (1 nM) was 0.06%; the “inhibition” value (8.33 nM) is 0.76%; the “inhibition” value (100 nM) is 0.97%; the “inhibition” value (833.33 nM) was 4.29%; the “inhibition” value (10000 nM) is -2.56%.

Regarding `COc1cccc2c1C(=O)c1c(O)c3c(c(O)c1C2=O)C[C@@](O)(C(=O)CO)C[C@@H]3O[C@H]1C[C@H](N)[C@H](O[C@@H]2CCCCO2)[C@H](C)O1` [pirarubicin], the “inhibition” value by setting is: (1 nM) -1.57%; (8.33 nM) -0.32%; (100 nM) -0.19%; (833.33 nM) -1.24%; (10000 nM) -2.07%.

With `CC(C)=CCC[C@](C)(O[C@@H]1O[C@H](CO)[C@@H](O)[C@H](O)[C@H]1O)[C@H]1CC[C@]2(C)[C@@H]1[C@H](O)C[C@@H]1[C@@]3(C)CC[C@H](O[C@@H]4O[C@H](CO)[C@@H](O)[C@H](O)[C@H]4O[C@@H]4O[C@H](CO)[C@@H](O)[C@H](O)[C@H]4O)C(C)(C)[C@@H]3CC[C@]12C` [ginsenoside-RD], the “inhibition” value is -2.36% (1 nM); -1% (8.33 nM); 2.51% (100 nM); 0.27% (833.33 nM); 0.18% (10000 nM).

On to `COc1ccc2nc3cc(Cl)ccc3c(Nc3cc(CN4CCCC4)c(O)c(CN4CCCC4)c3)c2n1` [pyronaridine], for which the “inhibition” value (1 nM) is 3.08%; the “inhibition” value (8.33 nM) is 4.56%; the “inhibition” value (100 nM) was 8.6%; the “inhibition” value (833.33 nM) is 3.79%; the “inhibition” value (10000 nM) is -18.6%.

Consider `CC(C)C[C@@H](C=O)NC(=O)[C@H](CC(C)C)NC(=O)[C@H](CC(C)C)NC(=O)OCc1ccccc1`, for which the “inhibition” value is -0.72% (1 nM); 0.74% (8.33 nM); 9.43% (100 nM); 54% (active) (833.33 nM); 55.5% (active) (10000 nM).

Regarding `COc1ccccc1OC(=O)c1ccccc1OC(C)=O` [guacetisal], the “inhibition” value by setting is: (1 nM) -0.24%; (8.33 nM) -1.18%; (100 nM) 1.85%; (833.33 nM) 4.31%; (10000 nM) -0.68%.

As for `CCC(=O)NC1CCc2cccc(OC)c2C1` (stereo not given), the “inhibition” value is, setting by setting: (1 nM) 0.92%; (8.33 nM) 1.4%; (100 nM) 2.16%; (833.33 nM) 7.57%; (10000 nM) 4.57%.

Regarding `O=C(O)C(=O)c1cn(Cc2ccccc2)c2ccc(-c3ccc(OC(F)(F)F)cc3)cc12` [tiplaxtinin], the “inhibition” value is 2.16% (1 nM); 2.56% (8.33 nM); 3.44% (100 nM); 2.13% (833.33 nM); 4.09% (10000 nM).

In the case of `C=CC[N@@+]12CC[C@@]34c5ccccc5N5/C=C6/[C@H]7C[C@H]8[C@@]9(CC[N@@+]8(CC=C)C/C7=C/CO)c7ccccc7N(/C=C(/[C@@H](C[C@@H]31)/C(=C\CO)C2)[C@H]54)[C@@H]69` [alcuronium], the “inhibition” value was 1.2% (1 nM); -0.77% (8.33 nM); -0.24% (100 nM); -0.81% (833.33 nM); 4.13% (10000 nM).

As for `C[C@@H](NCc1cc(Br)cc2nc(O)c(O)nc12)P(=O)(O)O`, the “inhibition” value is, setting by setting: (1 nM) -0.47%; (8.33 nM) 3.65%; (100 nM) -0.39%; (833.33 nM) -1.72%; (10000 nM) -3.97%.

For `N[C@]1(C(=O)O)CC[C@@H](C(=O)O)C1`, the “inhibition” value (1 nM) was 1.21%; the “inhibition” value (8.33 nM) was 2.87%; the “inhibition” value (100 nM) is 0.81%; the “inhibition” value (833.33 nM) is 1.58%; the “inhibition” value (10000 nM) is 1.7%.

In the case of `CCOc1nc2cccc(C(=O)O)c2n1Cc1ccc(-c2ccccc2-c2nnn[nH]2)cc1` [candesartan], the “inhibition” value reads like this: (1 nM) -1.63%; (8.33 nM) -2.91%; (100 nM) -3.25%; (833.33 nM) -3.84%; (10000 nM) -1.38%.

In the case of `Cc1ccsc1/C=C/C1=NCCCN1C` [morantel], the “inhibition” value by setting is: (1 nM) -0.99%; (8.33 nM) -3.26%; (100 nM) -2.09%; (833.33 nM) -5.69%; (10000 nM) -0.33%.

For the compound `COC1=C[C@@H]2[C@@H]3Cc4ccc(OC)c(O)c4[C@]2(CCN3C)CC1=O` [sinomenine], the “inhibition” value (1 nM) is -1.85%; the “inhibition” value (8.33 nM) is 0.19%; the “inhibition” value (100 nM) was -1.8%; the “inhibition” value (833.33 nM) was 2.51%; the “inhibition” value (10000 nM) is 0.68%.

For the compound `O=C(O)C1=C(CSc2nnnn2CS(=O)(=O)O)CS[C@@H]2[C@H](NC(=O)[C@H](O)c3ccccc3)C(=O)N12` [Cefonicid (sodium)], the “inhibition” value (1 nM) is -0.91%; the “inhibition” value (8.33 nM) is -1.09%; the “inhibition” value (100 nM) was 0.45%; the “inhibition” value (833.33 nM) was 0.79%; the “inhibition” value (10000 nM) was 1.23%.

With `CC(C)(Sc1ccncc1-c1ccc(C#N)c2ccccc12)C(=O)O` [verinurad], the “inhibition” value runs as follows: (1 nM) -0.56%; (8.33 nM) 1.54%; (100 nM) 0.77%; (833.33 nM) -0.34%; (10000 nM) 1.75%.
